High-throughput results deposited in PubChem BioAssay by National Center for Advancing Translational Sciences (NCATS).
IP6K1 inh = IP6K1 kinase inhibition | Q92551 | IP6K1 kinase, ADP-Glo luminescence, 2 h; stronger effect = lower value | activity change, % (series mostly up to about 58 µM) | 140,000 compounds, 0.81% hits | AID 1645851; in the data active means activity change below about -25%; further: on the % scale 0 is the no-effect control and ±100 the full control effect
Target sequence (Q92551 whole entry, looked up): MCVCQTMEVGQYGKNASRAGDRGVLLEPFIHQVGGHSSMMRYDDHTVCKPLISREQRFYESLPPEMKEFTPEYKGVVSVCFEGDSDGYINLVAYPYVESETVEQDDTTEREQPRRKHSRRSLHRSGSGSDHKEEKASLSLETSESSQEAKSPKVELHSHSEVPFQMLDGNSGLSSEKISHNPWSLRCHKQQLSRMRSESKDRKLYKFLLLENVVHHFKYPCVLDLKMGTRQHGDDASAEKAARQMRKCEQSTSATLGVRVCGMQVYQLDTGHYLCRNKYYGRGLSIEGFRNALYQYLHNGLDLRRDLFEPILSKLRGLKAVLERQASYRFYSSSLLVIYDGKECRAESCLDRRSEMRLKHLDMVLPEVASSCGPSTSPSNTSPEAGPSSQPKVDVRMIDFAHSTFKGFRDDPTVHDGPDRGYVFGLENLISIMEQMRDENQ
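ADP-Glo luminescence measures ADP made by human IP6K1 during a 2 h RT reaction with ATP/IP6 (mix at 1.3 mM/130 uM); top library doses 57.5 and 19.1 uM final.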
KDM5B inh = inhibitors of human KDM5B histone demethylase; KDM5B demethylase, FDH-coupled NADH fluorescence (FDH is formaldehyde dehydrogenase); Potency, µM (titrated, usually from 57.7 µM), most hits filed as inhibitors; 220,000 compounds, 2.6% hits; active means well fitted inhibition curve with a large enough effect; inconclusive means small, poorly fitted or top-dose-only effect; inactive means no such curve, though single readings can be large or run the other way; further: potency means the concentration at half of the fitted maximal effect; 0% is about no effect; nearly all actives have a fitted effect of over 70% in size
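Inhibition is measured as reduced NADH fluorescence generation from FDH coupling to formaldehyde release. Truncated KDM5BΔAP at 200 nM final acts on H3K4me3 peptide (12.5 µM in substrate mix) in pH 7.5 HEPES buffer with Tween-20, 30 min, room temperature.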
* = called active by the depositor; i = inactive; ? = inconclusive; · = no result given. Sampled rows, rich in hits. Any-hit rate of the full collection: about 2.8%.

SMILES	IP6K1 inh	KDM5B inh
O=C(O)COCC(=O)N1CCOCC1	·	i
N#Cc1cccc(CN2CCC3(CC2)CC(Cc2nc(C4CC4)no2)CCO3)c1 (stereo unspecified)	2	i
Cc1ccc(Nc2ccnc(N3CCCN(C(=O)Cc4cccc(Cl)c4)C3)n2)cc1	3	·
CC(OC(=O)c1cc2ccccc2s1)C(=O)N1CCNC1=O (stereo unspecified)	·	i
c1cncc(CN2CCC(C3CCN(Cc4ccc[nH]4)C3)CC2)c1 (stereo unspecified)	-7	14µM*
COCCOCC(=O)N1CCC2(CC1)C(OC)C(=O)N2c1cccc(F)c1 (stereo unspecified)	-3	·
CC(C)(C)C(=O)NCCC(=O)NCc1cccc(NC(=O)C2CCCC2)c1	·	i
CCN1C(=O)c2ccccc2S(=O)c2ccc(C(=O)NC3CCCc4ccccc43)cc21 (stereo unspecified)	·	i
O=C(NC1CCCC1)N1CCN(c2nc3ncccc3o2)CC1	-8	?
c1cncc(CN2CCNc3cc(-c4cn[nH]c4)ncc3C2)c1	-16	?
O=C(NCCOc1ccccc1)c1ccc2c(c1)OCCN(c1ccccc1)C2	-12	?
Cc1cccc(C)c1-c1nc(C(=O)NCc2ccsc2)n2ccccc12	-1	32µM*
COc1ccc(-c2ccc3c(n2)CN(C)C(=O)CO3)cc1	-2	35µM*
Cc1ccccc1C(=O)Nc1ccc(NC(=O)c2ccco2)cc1O	·	i
Cc1ccc(C(=O)N2CCCC3(C2)C(=NC2CCCC2)NC(=O)N3c2cccnc2)cc1 (stereo unspecified)	-9	i
Cn1ncc2c(C(=O)N3CCC(c4ccccc4)CC3)cc(-c3ccc(C(F)(F)F)cc3)nc21	-3	·
COc1cc(C)c2c(c1C)C[C@H](C(C)C(=O)NCc1cccs1)CC2 (stereo partly specified)	-2	?
CN1C(=O)c2cccn2CC1CNC(=O)c1cc2ccccc2[nH]1 (stereo unspecified)	1	16µM*
CCC(C)Cc1nc(N)c(C#N)c(-c2ccccc2)c1C (stereo unspecified)	·	i
CCn1nc(C(=O)N2CCC(C(N)=O)CC2)c2ccccc2c1=O	·	i
O=C(Nc1ccc(C2(C(=O)N3CCN(c4ccccn4)CC3)CCC2)cc1)C1CC1	-3	18µM*
CCSCCC(=O)NCCC(=O)N(C)Cc1ccccc1	·	i
COc1cncc(Nc2cnc3ccc(N(C)Cc4ccc(F)cc4)nn23)c1	-13	35µM*
Cc1cc(C)cc(-c2ccc(C=O)cc2)c1	-6	32µM*
O=C(CCC1CCN(C(=O)c2ccccc2)CC1)N1CCC(Cc2ccccc2)CC1	16	i
SMILES	IP6K1 inh	KDM5B inh
Cc1ccc(C)c(-c2cc3c(=O)n(CCNC(=O)c4ccc5c(c4)OCO5)ccn3n2)c1	6	?
COc1ccccc1CNC(=O)c1cc(-c2ccccc2F)nc2c1cnn2C	10	·
COc1nccnc1NC1CCN(C(=O)COc2ccccc2C)CC1	1	32µM*
COC(=O)N1CCCN(c2nc3ncccc3o2)CC1	-6	25µM*
COc1ccc(-c2ncc3c(n2)OCCN(c2ccccc2)C3=O)cc1F	16	28µM*
CN(C)C[C@@H]1CN(c2ccccn2)C[C@H]1NC(=O)c1cccs1	10	?
Cn1ccc2c(C(=O)NCCC(N)=O)nc(-c3cccc(C(F)(F)F)c3)cc21	-2	14µM*
CC(=O)NC1(C)CCN(Cc2ccc(-c3cccc(F)c3)cc2)C1 (stereo unspecified)	-4	?
CCc1noc(-c2ccn3c(CNC(=O)c4ccc(F)cc4)nnc3c2)n1	0	13µM*
CN(C(=O)c1ccc(-c2nnc3ccc(NC(=O)C4CCC4)cn23)cc1)C1CCCCC1	8	?
COc1ccc2nc([C@H]3CCN(Cc4ccccc4)C3)[nH]c2c1	-4	?
COc1cccc(C(=O)N[C@@H]2CN(c3ccccn3)C[C@H]2CN(C)C)c1	7	28µM*
CCc1ccccc1NC(=O)c1cc2c(N3CCSCC3)nc(C)cn2n1	-18	28µM*
Cc1cc(C(=O)COC(=O)c2cccs2)c(C)n1Cc1ccco1	·	i
COc1ccc(CCc2nc3nccc(-c4ccc(F)cc4OC)n3n2)cc1	0	?
CCCNC(=O)Cc1csc2nc(C)c(-c3cc(C)n(-c4cc(Cl)ccc4C)n3)c(=O)n12	15	28µM*
CC1(COCC2CC2)COc2ccc(C(=O)NCc3cccc(F)c3)cc2N1 (stereo unspecified)	13	40µM*
COc1ccc(CC(=O)N2CCC[C@H]2c2nc(-c3ccc(OC)c(OC)c3)no2)cc1Cl	9	?
CCN(CC)Cc1ccccc1CNC(=O)CCn1cnc2sc(C)c(C)c2c1=O	·	i
O=C(NC1CC1)c1cc2c(=O)[nH]c(-c3ccccc3)cn2n1	-3	28µM*
COC(=O)[C@@H]1Cc2c([nH]c3ccccc23)[C@H]2C[C@@H](NCCCn3ccnc3)C[C@@H](c3ccccc3F)N21	10	25µM*
COc1ccc(Cl)cc1-c1ccc2c(c1)C(=O)N1CCN(C(=O)COc3ccccc3)C[C@@H]1C(=O)N2	-8	?
O=C(NCc1cccc(C(F)(F)F)c1)C1CCN(Cc2ccccc2-c2cccnc2)CC1	0	·
COc1ccc(CN2CCNc3cc(-c4ccnc(C)c4)ncc3C2)cc1	-8	i
CONC(=O)COC(c1ccccc1)c1ccccc1	·	i
SMILES	IP6K1 inh	KDM5B inh
Cc1ccc(CN2CCN(c3nc(C)ccc3C#N)CC2CCO)cc1 (stereo unspecified)	2	18µM*
COC[C@@H]1CN(c2ncccn2)C[C@H]1C(=O)O	1	16µM*
O=C(N[C@H]1CCOC[C@H]1C1CCOCC1)c1cc(=O)[nH]c2ccc(F)cc12	3	22µM*
CC(=O)N1Cc2ccccc2CC2(CCCN2CC2CCCC2)C1 (stereo unspecified)	-11	?
Cc1cn2nc(C(=O)Nc3ccc4c(c3)OCO4)cc2c(N2CCCC2)n1	6	?
O=C1Nc2ccc(-c3ccccc3)cc2C(=O)N2CCN(C(=O)c3ccccc3)C[C@H]12	-6	?
CN(C)C[C@@H]1CN(c2ccncn2)C[C@H]1NC(=O)c1cccn1C	-8	i
CNC(=O)CN(C)S(=O)(=O)c1ccc(C)c2ncccc12	·	i
CCc1noc(-c2cn(C3CCCN(C(=O)c4ccc(F)c(Cl)c4)C3)nn2)n1 (stereo unspecified)	18	i
O=C(N1CCCN(c2cc(-c3ccc(Cl)cc3)[nH]n2)CC1)C1(c2ccccc2)CC1	-11	?
COc1ccccc1OCCC1CCN(C(=O)c2cccc(F)c2)C1 (stereo unspecified)	6	·
Cc1c(-c2cccc(NC(=O)Cc3ccccc3)c2)nc2ncccn12	1	?
O=C(NCCc1ccc(Cl)cc1)c1nc(-c2ccc(Cl)nc2)c2ccccn12	1	50µM*
O=C(Nc1c(F)cc(F)cc1Br)c1cc2ccccc2oc1=O	·	i
CCc1[nH]c2ccc(CNC(=O)C3CC(=O)Nc4ccccc43)cc2c1C (stereo unspecified)	-4	i
O=C(NC1CCN(Cc2ccc(-c3ccsc3)cc2)C1)C1CC1 (stereo unspecified)	0	·
COc1ccc(-c2ccc3nnc(CNC(=O)c4sccc4C)n3n2)cc1	-11	32µM*
